Results reported in PubChem BioAssay AID1645849 (National Center for Advancing Translational Sciences (NCATS), 2021).
Records with an inconclusive call do not appear. Active and inactive are the calls of the source. Calls follow the shape of the dose curve; as a rule, active = well fitted inhibition curve with a large enough effect in the repeat runs; inconclusive = weak or mixed curves; inactive = no such curve, though single readings can be large or run the other way.

assay: Comparison of Janus kinase inhibitors to block the type I interferon pathway in human skeletal muscle cells: JAK inhibition assay; conditions: IFN pathway HiBiT reporter; series mostly up to 45.9 µM
Source text: Assay Submitter: Travis B. Kinder Ph.D.
National Center for Advancing Translational Sciences (NCATS)
The family of Janus kinases (JAK1, JAK2, JAK3, TYK2) mediate signal transduction from cytokine receptors through phosphorylation and activation of intracellular signaling pathways and transcription factors. Small molecule antagonists of JAKs (jakinibs) have been developed with varying selectivity for the use in malignancies and immune regulation. […] We have assayed a library of 48 jakinibs for their ability to inhibit the JAK1/TYK2-dependent type I interferon (IFN) - major histocompatibility complex (MHC) class I pathway in human skeletal muscle cells genome-engineered to fuse a pro-luminescent HiBiT peptide to endogenous MHC class I.
The assay utilized CRISPR/Cas9 genome-engineered immortalized human myoblasts, C25cl48, where a pro-luminescent reporter HiBit was fused to the C-terminus of endogenous MHC class I allele HLA-B*08:01 (HLA-B HiBit myoblasts) (Kinder et al., 2020). HiBit is an 11 amino acid fragment of NanoLuc luminescent reporter (Promega Corporation), and when complexed to the larger LgBit fragment, the reconstituted enzyme produces light in the presence of furimazine substrate. Briefly, HLA-B HiBit myoblasts were plated into 1536-well plates, treated with 4.0 ng/ml human IFN-beta and 48 jakinibs in an 11-point, 1:3 titration with a high final concentration of 46 uM. After 24 hrs of treatment, cells were assayed by Nano-Glo HiBiT Lytic Detection System (Promega) and luminescence measured by a ViewLux 1430 Ultra HTS (Perkin Elmer).
Kinder TB, Dranchak PK, Inglese J. High-Throughput Screening to Identify Inhibitors of the Type I Interferon-Major Histocompatibility Complex Class I Pathway in Skeletal Muscle. ACS Chem Biol. 2020 Jul 17;15(7):1974-1986. doi: 10.1021/acschembio.0c00343
PROTOCOL TABLE (as described by Inglese et al., 2007)
SEQUENCE No. (e.g., 1, 2, 3, etc.); PARAMETER (e.g., Cells, Incubation, Reagent, etc.); VALUE; DESCRIPTION
1a; Cells; 5 uL; Seed 250 cells/well with a Multidrop Combi (Thermo Scientific) into two Greiner 1536 well white/solid bottom, high base, TC plates (789173-F) in 5 ul/well of growth medium (GM) without dexamethasone into columns 1+2
1b; Cells; 5 uL; Seed 250 cells/well with a Multidrop Combi (Thermo Scientific) into two Greiner 1536 well white/solid bottom, high base, TC plates (789173-F) in 5 ul/well of GM without dexamethasone + 4 ng/ml IFN-beta into columns 3 - 48. Add metal lids with gas-exchange holes
2; Incubate; 30 min; Incubate at 37C, 5% CO2, 95% RH
3; Compounds; 23 nl; Transfer DMSO control and library compounds in DMSO with Pin Tool (Wako)
4; Incubate; 24 hrs; Incubate at 37C, 5% CO2, 95% RH
5; Dispense; 2.5 ul; Add HiBit lytic reagent with a BioRAPTR FRD (Beckman Coulter)
6; Incubate; 10 min; Incubate in the dark at ambient temperature for lysis
7; Detector; 5 sec; Measure luminescence with ViewLux 1430 Ultra HTS (Perkin Elmer). Settings: Exposure = 5 sec, Gain = High, Speed = Slow, Binning = 2X
NOTES (numbers refer to sequence above)
1; HLA-B HiBit myoblasts cultured in GM - 4:1 ratio DMEM Glutamax (Thermo Fisher, 10566) : M199 (Thermo Fisher, 11150), 10% FBS (Hyclone Standard), 1% Pen/Strep, 50 ug/ml fetuin, 10 ng/ml hEGF, 1 ng/ml bhFGF, 10 ug/ml insulin, 0.4 ug/ml dexamethasone (supplements from Promocell, C-39360). […] Recombinant human IFN-beta (Peprotech, 300-02BC) was reconstituted in water, diluted in GM, and aliquots stored at -80C until day of use.
3; Control plate contained DMSO in columns 1 and 4, digitonin (Sigma, D141) cytotoxicity control in DMSO at 20 mM in column 2, and ruxolitinib (Selleckchem, S1378) inhibitor control in DMSO 16-point, 1:2 titration, high concentration = 17 mM in column 3. Digitonin and ruxolitinib stocks were reconstituted at 20 and 50 mM in DMSO and aliquots stored at -20C. Forty-eight compounds were added in an 11-point, 1:3 titration with a high final concentration of 46 uM by Pintool (Wako) from one library plates and one DMSO control plate
[…]

SMILES	Potency
N#CC[C@H](C1CCCC1)n1cc(-c2ncnc3[nH]ccc23)cn1	0.861 µM (active)
Cc1cc(Nc2nc(N[C@@H](C)c3ncc(F)cn3)ncc2Cl)n[nH]1	1.47 µM (active)
NC(=O)c1nc(-c2c(F)cccc2Cl)oc1Nc1ccc(C(=O)N2CCOCC2)cc1	5.23 µM (active)
CCCS(=O)(=O)NC1CC(N(C)c2ncnc3[nH]ccc23)C1 (centres undefined)	3.7 µM (active)
CC[C@@H]1CN(C(=O)NCC(F)(F)F)C[C@@H]1c1cnc2cnc3[nH]ccc3n12	0.33 µM (active)
NC(=O)c1cnc2[nH]ccc2c1NC1C2CC3C[C@H]1CC(O)(C3)C2 (some centres undefined)	1.72 µM (active)
CNS(=O)(=O)CC1CCC(N(C)c2ncnc3[nH]ccc23)CC1 (centres undefined)	4.66 µM (active)
C=CC(=O)N1C[C@H](Nc2ncnc3[nH]ccc23)CC[C@@H]1C	inactive
CCS(=O)(=O)N1CC(CC#N)(n2cc(-c3ncnc4[nH]ccc34)cn2)C1	1.31 µM (active)
Cc1cnc(Nc2ccc(OCCN3CCCC3)cc2)nc1Nc1cccc(S(=O)(=O)NC(C)(C)C)c1	3.56 µM (active)
N#CCNC(=O)c1ccc(-c2ccnc(Nc3ccc(N4CCOCC4)cc3)n2)cc1	4.48 µM (active)
[2H]C([2H])([2H])NC(=O)c1nnc(NC(=O)C2CC2)cc1Nc1cccc(-c2ncn(C)n2)c1OC	0.0711 µM (active)
CC1(C)CN(C(=O)c2ccc(-c3cccc4nc(NC(=O)C5CC5)nn34)cc2)C1	7.67 µM (active)
Cc1oncc1C(=O)Nc1ccc(C(F)(F)F)cc1	17.2 µM (active)
CN1CCN(c2cccc(Nc3nc4c(-c5ccc(S(C)(=O)=O)cc5)cccn4n3)c2)CC1	3.06 µM (active)
CC[C@@](C)(Nc1ccnc(-c2c[nH]c3ncccc23)n1)C(=O)NCC(F)(F)F	8.29 µM (active)
CC(=O)Nc1cc(Oc2ccc3c(nc(Nc4ccc(F)cc4F)n3C)c2C)ccn1	0.37 µM (active)
Cc1cnc(Nc2ccc(CN3CCOCC3)cc2)nc1Nc1cccc(S(=O)(=O)NC(C)(C)C)c1	5.43 µM (active)
COc1nsc(NC(=O)N2C[C@H]3CC(N(C)c4ncnc5[nH]ccc45)C[C@H]3C2)n1 (some centres undefined)	0.432 µM (active)
C[C@@]12O[C@@H](C[C@]1(O)CO)n1c3ccccc3c3c4c(c5c6ccccc6n2c5c31)CNC4=O	0.415 µM (active)

SMILES	Potency
COc1cc2ncnc(Nc3ccc(O)cc3)c2cc1OC	inactive
Cc1cnc(Nc2ccc(N3CCN(C)CC3)cc2)nc1Nc1cccc(S(=O)(=O)NC(C)(C)C)c1	2.43 µM (active)
N#CCC1(n2cc(-c3ncnc4[nH]ccc34)cn2)CN(C2CCN(C(=O)c3ccnc(C(F)(F)F)c3F)CC2)C1	0.861 µM (active)
CC(C)(C)c1nc2c3cc[nH]c(=O)c3c3cc(F)ccc3c2[nH]1	1.26 µM (active)
CCS(=O)(=O)N1CCN(c2ccc(Nc3ncc(C(N)=O)c(NC4CC4)n3)cc2)CC1	0.93 µM (active)
Cc1cnc(Nc2cccc(CN3CCOCC3)c2)nc1Nc1cccc(S(=O)(=O)NC(C)(C)C)c1	10 µM (active)
CCC[C@H](NC(=O)/C(C#N)=C/c1cccc(Br)n1)c1ccccc1	7.39 µM (active)
O=C(Nc1ccnc(NC(=O)C2CC2)c1)c1c(Cl)cccc1Cl	4.48 µM (active)
CN(C)c1ccc(Nc2nc(N)n(C(=O)c3c(F)cccc3F)n2)cc1	6.58 µM (active)
C[C@@H]1CCN(C(=O)CC#N)C[C@@H]1N(C)c1ncnc2[nH]ccc12	2.16 µM (active)
Cc1cc(Nc2cc(CN3CCOCC3)c3nc(C)c(Cc4ccc(Cl)cc4F)n3n2)n[nH]1	14.2 µM (active)
N#C/C(=C\c1ccc(O)c(O)c1)C(=O)NCc1ccccc1	inactive
Fc1cc(-c2cccc3ncc(-c4cnn(C5CCNCC5)c4)nc23)cc(F)c1CN1CCOCC1	17.9 µM (active)
Cn1cc(Nc2nccc(N3C[C@H]4CC[C@@H](C3)N4C(=O)[C@@H]3CC3(F)F)n2)cn1	3.56 µM (active)
CC(C)N(CCC(=O)c1ccc2ccccc2c1)Cc1ccccc1	14.2 µM (active)
Cc1cc(Nc2nc(N[C@@H](C)c3ccc(F)cc3)c(C#N)cc2F)n[nH]1	1.08 µM (active)
O=C(Nc1nc2cccc(-c3ccc(CN4CCS(=O)(=O)CC4)cc3)n2n1)C1CC1	15.3 µM (active)
Cc1cc(Nc2cc(NC(=O)c3c(Cl)cccc3Cl)ccn2)nc(N)n1	2.16 µM (active)
C1=C/COCc2cc(ccc2OCCN2CCCC2)Nc2nccc(n2)-c2cccc(c2)COC/1	2.16 µM (active)
